PubChem BioAssay AID1461 (National Center for Advancing Translational Sciences (NCATS), 2008)
The whole screen tested about 220,000 compounds, of which about 2,300 (1%) were called active. Not shown: some 6% with an inconclusive outcome. The call rests on the fitted dose curve; in most records, active means well fitted inhibition curve with a large enough effect; inconclusive means small, poorly fitted or top-dose-only effect, or effect the other way; inactive means no such curve, though single readings can be large or run the other way. For the sample, actives were picked, then their nearest neighbours and some compounds at random.

Molecular target: Neuropeptide S receptor (Homo sapiens) (UniProt Q6W5P4)
Assay: qHTS Assay for Antagonists of the Neuropeptide S Receptor: cAMP Signal Transduction; further: nearly all actives have a fitted effect of over 50% in size
Conditions: CHO-NPSR cells, cAMP TR-FRET, antagonist mode; series mostly up to 38.3 µM; activity change, negative = inhibition: at the top concentration
Description: NIH Chemical Genomics Center [NCGC] NIH Molecular Libraries Probe Production centers Network [MLPCN] MLPCN Grant: X01-DA026210-01 Assay Submitter (PI): Heilig, Markus Alexander NCGC Assay Overview: Neuropeptide S receptor (NPSR), previously known as GPR154, is a recently de-orphanized G protein coupled receptor. Its endogenous ligand is the 20 amino acids peptide Neuropeptide S (NPS). […] NPS and its receptor are found in various tissues. Specifically they are highly expressed in brain areas that have been implicated in modulation of arousal, stress and anxiety. Central administration of NPS in mice produces an unusual profile of activity by inducing wakefulness and arousal, while at the same time suppressing anxiety. Therefore, NPSR may represent a novel drug target for the treatment of sleep and anxiety disorders. To identify NPSR antagonists, we developed a cell-based cAMP assay. NPS can stimulate the production of cAMP in Chinese hamster ovary cells stably expressing NPS receptor. This change in intracellular cAMP level can be detected by a homogeneous LANCE cAMP assay based on the TR-FRET (time resolved fluorescence resonance energy transfer) between a europium-labeled cAMP tracer complex and a cAMP-specific antibody labeled with Alexa Fluor 647. The europium-labeled cAMP tracer complex is formed by the tight interaction between Biotin-cAMP (b-cAMP) and streptavidin labeled with Europium-W8044 chelate (Eu-SA). Light pulse at 320 nm excites the europium of the cAMP tracer and the energy emitted is transferred to the Alexa molecule bound to the cAMP antibody, generating a TR-FRET signal at 665 nm. Residual energy from the europium will produce a light at 620 nm. The native unlabeled cAMP from cell lysates competes with the europium-cAMP tracer for antibody binding and reversely reduces the emission signal of Alexa by interrupting FRET between the two labeled molecules. Both emission signals from the FRET donor (620 nm) and the acceptor (665 nm) can be detected by a plate reader in the TRF mode. Expression of result in fluorescence ratio (665 nm/620 nm) helps to normalize differences due to cell density and reagent dispensing. This assay was successfully optimized to a 1536-well plate format.
NCGC Assay Protocol Summary: A Chinese hamster ovary (CHO) cell line stably expressing the NPS receptor (CHO-NPSR) was obtained from Dr. Heilig lab at NIAAA and maintained in F-12 Kaighn's media (Invitrogen, Carlsbad, CA, 21127) supplemented with 10 % FBS, 100 units/ml penicillin, 100 ug/ml streptomycin and 250 ug/ml geneticin at 37C, 5% CO2 in a humidified atmosphere. Before the assay, aliquots of cells were frozen and stored at -135C. The assay was performed in 1536-well format. Data are reported for both the ratio of the two emission wavelengths, and also for the component 'donor' channel, Em2=620. Data were normalized to the controls for basal activity (DMSO only) and 100% inhibition (No NPS control). IC50 values were determined from concentration-response data modeled with the standard Hill equation. NPS 1536-well assay protocol: (1) Fresh or frozen CHO-NPSR cells were suspended in F-12 Kaighn's media supplemented with 10 % FBS, 100 units/ml penicillin and 100 ug/ml streptomycin. Cells were plated at 4 ul/well (1200 cells) to white, tissue culture treated 1536-well plates, and then cultured at 37C, 5 % CO2 for 16 to 30 hours. (2) Add 23 nl/well of compound in DMSO solution. The final titration for each compound was between 0.6 nM and 46 uM. (3) Add 1 ul of stimulation reagent (1X HBSS buffer, 5 mM HEPES, 0.1% BSA, 500 uM RO-201724 (Sigma-Aldrich, B8279), 1.5% Alexa 647-labeled anti-cAMP antibody (from Perkin Elmer), 100 nM NPS) (4) Incubation at 37C, 5 % CO2 for 60 min. (5) Add 1 ul/well detection reagent. Detection reagent was prepared by adding biotin labeled cAMP (4%), streptavidin labeled with Europium-W8044 chelate (1.33%) and TritonX-100 (1%) to detection buffer. […]
On the % scale 0 is the no-effect control and ±100 the full control effect; potency means the concentration at half of the fitted maximal effect.

Neuropeptide S receptor (Homo sapiens), sequence (Q6W5P4 whole entry, looked up): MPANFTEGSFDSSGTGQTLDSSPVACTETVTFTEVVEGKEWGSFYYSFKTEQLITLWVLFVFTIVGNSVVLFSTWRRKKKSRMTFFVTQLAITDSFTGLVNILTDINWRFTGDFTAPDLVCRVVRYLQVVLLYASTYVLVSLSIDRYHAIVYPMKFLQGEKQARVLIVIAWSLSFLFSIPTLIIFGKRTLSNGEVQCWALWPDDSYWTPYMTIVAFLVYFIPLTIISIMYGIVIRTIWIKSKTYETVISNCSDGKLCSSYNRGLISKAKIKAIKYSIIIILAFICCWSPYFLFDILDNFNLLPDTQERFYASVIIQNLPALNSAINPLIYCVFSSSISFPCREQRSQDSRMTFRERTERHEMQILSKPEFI

Structure (SMILES)	activity change, negative = inhibition	Potency
Cc1csc(Nc2ccc(Cl)cc2)[n+]1-c1ccc(Cl)cc1		10 µM (active)
Cn1cc(S(=O)(=O)NC(c2ccccc2)c2ccccc2)c(=O)n(C)c1=O	11.3% (inactive)	
CCCc1ccc(OCc2ccc(C(=O)N/N=C/c3cccc([N+](=O)[O-])c3)o2)c(OC)c1		10 µM (active)
CCC1=NN2C(=N)/C(=C/c3cc(C)n(-c4ccccc4)c3C)C(=O)N=C2S1	19.1% (inactive)	
C/C(=N/NC(=O)CC(=O)N/N=C(\C)c1ccc([N+](=O)[O-])cc1)c1ccc([N+](=O)[O-])cc1	-5.47% (inactive)	
O=C(COc1ccccc1)N1CCN=C1SCc1cccc(F)c1	-1.12% (inactive)	
CC(=O)Nc1nc2ccccc2n1Cc1ccc(C)cc1	2.41% (inactive)	
Cc1sc(NC(=S)NC(=O)c2cccs2)nc1-c1ccc(CC(C)C)cc1		12.6 µM (active)
CCC(=O)c1ccc(OCC(=O)Nc2ccc3nc(C)sc3c2)cc1	-3.19% (inactive)	
CN1CCN(c2ccc(NC(=O)COc3ccc(Cl)cc3Cl)cc2)CC1	3.6% [at 7.67 µM] (inactive)	
N#Cc1c(NCCO)ccc([N+](=O)[O-])c1NCCO	8.09% (inactive)	
O=S(=O)(NCc1ccco1)c1cnc(Cl)c(Cl)c1	25.6% [at 7.67 µM] (inactive)	
N#C/C(=C\N1CCOCC1)S(=O)(=O)c1ccc(Cl)cc1	14.9% (inactive)	
C#CCO[C@@H]1C[C@H](n2cnc3c(=O)[nH]c(NC(=O)C(C)C)nc32)O[C@@H]1CO	10.8% (inactive)	
COc1ccc2cc1Oc1ccc(cc1)C[C@H]1c3cc(c(OC)cc3CCN1C)Oc1c(O)c(OC)cc3c1[C@H](C2)N(C)CC3	6.91% (inactive)	
COc1ccc(NC(=S)Nc2ccccc2Cl)cn1	9.18% (inactive)	
Cn1c(SCC(=O)N2CCOCC2)nnc1-c1ccc2ncccc2c1	7.2% (inactive)	
Oc1[nH]c2ccc(Br)cc2c1N=Nc1nn[nH]n1	-16.6% (inactive)	
COc1ccc(Br)c2c1C(=O)CC2	-25.8% (inactive)	
CCOC(=O)c1c(C)[nH]c(=S)c(C#N)c1-c1ccccc1		7.94 µM (active)
Cc1ccc(C(=O)CS(C)(=O)=O)cc1	-4.78% [at 46.1 µM] (inactive)	
O=C1CN(c2nc(-c3ccccc3)c3cc(Br)ccc3n2)c2ccccc2N1		6.31 µM (active)
O=c1ccnc(Nc2ccc(Cl)cc2)[nH]1	1.3% [at 7.67 µM] (inactive)	
O=C(Nc1ccccc1)/C(=C/c1ccc([N+](=O)[O-])cc1)NC(=O)c1ccccc1	4.16% (inactive)	
COc1cc2nc(Cl)nc(NCCO)c2cc1OC	4.49% (inactive)	
CCC(=O)NCCc1nc2ccccc2n1CC	-9.81% [at 46.1 µM] (inactive)	

Structure (SMILES)	activity change, negative = inhibition	Potency
Cc1cccc(NC(=O)c2cc([N+](=O)[O-])ccc2N2CCN(C)CC2)c1	-44.1% (inactive)	
O=c1c2cc(-c3ccccc3)sc2nc2n1N=C(c1cccs1)CS2	12.2% (inactive)	
O=C(CNCc1cccs1)Nc1cc(S(=O)(=O)N2CCCC2)ccc1Cl	-21.1% (inactive)	
COc1ccccc1P(=O)(c1ccccc1)c1ccccc1NC(C)=O (stereo unspecified)	17.4% (inactive)	
O=C(Nc1nnc(COc2ccccc2)s1)Nc1ccccc1F	14.2% (inactive)	
CC(C)=CCc1c(O)c(CC=C(C)C)c2occ(-c3ccc(O)cc3)c(=O)c2c1O	-56.7% (inactive)	
Cc1ccc2nc(-c3cccc(Br)c3)cc(C(=O)Nn3cnnc3)c2c1	-9.85% (inactive)	
N#CCCCn1c(O)c(N=NC(=O)C(O)c2ccccc2)c2ccccc21 (stereo unspecified)	-19.2% (inactive)	
CCOC(=O)NNc1cc(C(F)(F)F)ccn1	-10.8% (inactive)	
COc1cc2c(cc1OC)C(/C=C/c1ccco1)=NCC2	-41.7% (inactive)	
CC1CCCCC1NC(=O)/C(C#N)=C/C=C/c1ccccc1[N+](=O)[O-] (stereo unspecified)		10 µM (active)
CC(C)S(=O)(=O)c1csc(NC(=O)Nc2ccc(Cl)cc2)c1Cl	14.8% [at 7.67 µM] (inactive)	
COc1ccccc1C1/C(=C(/O)c2ccc(OC(C)C)cc2)C(=O)C(=O)N1c1cc(C)on1 (stereo unspecified)	-10.3% [at 46.1 µM] (inactive)	
COc1ccc(S(=O)(=O)Nc2ccc(O)c(Sc3nc4ccccc4s3)c2)cc1	-10.1% (inactive)	
Cc1[nH]nc(-c2ccc(OCc3cnn(-c4ccccc4)c3)cc2O)c1Oc1ccc(Cl)cc1		10 µM (active)
N#CC1=C(SCc2ccc(C#N)cc2)N=C(N)C(c2nc(-c3ccccc3)cs2)C12CCCCC2 (stereo unspecified)		3.98 µM (active)
CC1(C)CCCC2=C1CC1C(=O)N(c3ccccc3)C(=O)C1C2 (stereo unspecified)	-11.9% [at 46.1 µM] (inactive)	
CCc1nnc(NS(=O)(=O)c2ccc(NC(=S)NC(=O)c3cccs3)cc2)s1	27.6% (inactive)	
COc1ccc(Nc2cc(Cl)ccc2C(=O)O)cn1	-22.8% (inactive)	
O=S(=O)(c1ccc(F)cc1)N1CC=C(c2ccccc2)CC1	-0.503% [at 7.67 µM] (inactive)	
CS(=O)(=O)c1sc(C(=O)NC(=S)Nc2ccc(OC(F)(F)F)cc2)c2c1C=CCC2	0.129% (inactive)	
Cc1cc(C)c(C2C3=C(Nc4c2c(C)nn4-c2ccccn2)c2ccccc2C3=O)c(C)c1 (stereo unspecified)		10 µM (active)
O=C(C[n+]1ccc2c(c1)nnn2-c1ccccc1)c1ccc(Cl)cc1	-24.3% (inactive)	
Cc1cccc2c1-c1sc(C(=O)NCCCN3CCc4ccccc4C3)cc1CO2	-16.1% (inactive)	
COC(=O)c1cc(NC(=O)c2ccco2)ccc1N1CCOCC1	-5.71% (inactive)	
